Measurements reported in PubChem BioAssay (EPA / NIEHS).
Inconclusive results are not listed. Active and inactive are the calls of the source. The calls were made as follows, unless noted: active = hit-call score of the fitted dose curve at least 0.9, where 1 is the maximum; inconclusive = response in the unintended direction; inactive = score below 0.9.

Columns and labels:
[1] = ATG_TAL_CIS: Attagene CIS-FACTORIAL HepG2 Assay for human TAL Basal Promoter (AID 2282966; active = hit-call score of the fitted dose curve at least 0.9, where 1 is the maximum; inactive = score below 0.9;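 also: background control endpoint measuring basal TAL promoter reporter mRNA not a specific factor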); conditions: HepG2 Attagene cis-factorial TAL promoter reporter; actives raise or lower the signal
How it was run: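 Background-control endpoint: basal TAL promoter reporter transcripts in transiently transfected HepG2, measured 24 h after dosing. Read-out by RT-PCR with fluorescent primer extension and capillary electrophoresis; gain or loss of signal fitted relative to DMSO.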

[2] = ATG_VDRE_CIS: Attagene CIS-FACTORIAL HepG2 Assay for human Vitamin D Receptor Element (VDRE) (AID 2282968; active = hit-call score of the fitted dose curve at least 0.9, where 1 is the maximum; inactive = score below 0.9); conditions: HepG2 VDRE cis-reporter transcription, actives raise or lower the signal
How it was run: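 Compounds were applied for 24 h to HepG2 cells transfected with promoter-regulated reporter units. Total RNA was reverse-transcribed, and reporter amplicons were fluorescently labelled and sized by capillary electrophoresis.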

[3] = target: X-box-binding protein 1 (Homo sapiens) (UniProt P17861); assay: ATG_Xbp1_CIS: Attagene CIS-FACTORIAL HepG2 Assay for human X-box Binding Protein 1 (XBP1) (AID 2282972; active = hit-call score of the fitted dose curve at least 0.9, where 1 is the maximum; inactive = score below 0.9); conditions: HepG2 XBP1 cis-element reporter, Attagene multiplex; actives raise or lower the signal
How it was run: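 Human hepatoma HepG2, cis-element reporter system, 24 h treatment; mRNA quantified by RT-PCR/CE fluorescence; fit relative to DMSO.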

[4] = ATG_M_19_TRANS: Attagene TRANS-FACTORIAL HepG2 Assay for M19 Transcription Factor (Internal Marker) (AID 2282974); conditions: HepG2 Attagene TRANS-FACTORIAL M19 internal marker reporter
How it was run: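 Fluorescence of 6-FAM-labelled reporter cDNA fragments, separated by capillary electrophoresis, served as the readout. These derived from HepG2 cells carrying transfected GAL4-UAS reporter units after 24 h dosing, with DMSO as negative control.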

[5] = ATG_GAL4_TRANS: Attagene TRANS-FACTORIAL HepG2 Assay for GAL4 (Internal Marker) (AID 2282976); conditions: HepG2 Attagene TRANS GAL4 internal marker reporter
How it was run: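 In transfected human HepG2 liver cells dosed 24 h, GAL4 reporter mRNA serves as a baseline marker. Detection by RT-PCR with fluorescent capillary electrophoresis, activity fitted upward relative to DMSO.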

[6] = target: Estrogen-related receptor gamma (Homo sapiens) (UniProt P62508); assay: ATG_ERRg_TRANS: Attagene TRANS-FACTORIAL HepG2 Assay for human Estrogen-Related Receptor gamma (ERRg) (AID 2282977); conditions: HepG2 Attagene TRANS reporter, ERRg transactivation;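 also: hits increase reporter signal over DMSO so potencies reflect activators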
How it was run: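 Exogenous NR-Gal4 chimera activity measured as reporter transcript induction after 24 h in transiently transfected HepG2 cells. RNA reverse-transcribed, PCR-amplified, 6-FAM-labelled and resolved by capillary electrophoresis; increase over DMSO baseline.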

[7] = target: Glucocorticoid receptor (Homo sapiens) (UniProt P04150); assay: ATG_GR_TRANS: Attagene TRANS-FACTORIAL HepG2 Assay for human Glucocorticoid Receptor (GR) (AID 2282978); conditions: HepG2 Attagene TRANS GR reporter, mRNA transcription;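 also: activators score as hits since higher reporter transcript over DMSO is fitted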
How it was run: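 Fluorescent capillary-electrophoresis quantitation of reporter mRNA is the readout, taken 24 h after dosing human HepG2 cells carrying transiently transfected GAL4-UAS reporter units activated by chimeric NR-GAL4 fusions; activity scored as induction over DMSO.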

[8] = target: Oxysterols receptor LXR-alpha (Homo sapiens) (UniProt Q13133); assay: ATG_LXRa_TRANS: Attagene TRANS-FACTORIAL HepG2 Assay for human Liver X Receptor alpha (LXRa) (AID 2282980); conditions: HepG2 Attagene TRANS reporter, LXRa transactivation
How it was run: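 Chemical-induced reporter mRNA measured by RT-PCR with fluorescent labelling and capillary electrophoresis after 24 h dosing of transiently transfected HepG2 cells expressing exogenous NR-Gal4 chimeras; increases scored against DMSO baseline.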

[9] = ATG_M_06_TRANS: Attagene TRANS-FACTORIAL HepG2 Assay for M06 Transcription Factor (Internal Marker) (AID 2282983); conditions: HepG2 Attagene TRANS M06 internal marker reporter
How it was run: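 Background-control reporter readout: after 24 h chemical exposure of transiently transfected HepG2 (GAL4-UAS reporter units), mRNA quantified by RT-PCR with fluorescent labeling and capillary electrophoresis. Gain-of-signal fitting against DMSO baseline.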

[10] = ATG_M_32_TRANS: Attagene TRANS-FACTORIAL HepG2 Assay for M32 Transcription Factor (Internal Marker) (AID 2282984); conditions: HepG2 Attagene TRANS M32 internal marker reporter
How it was run: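 Internal-marker readout from a multiplexed transcription reporter panel. HepG2 cells were transfected with GAL4-UAS reporter units, treated 24 hours, and reporter transcript levels determined by fluorescence after RT-PCR and capillary separation.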

[11] = target: Transcriptional activator Myb (Homo sapiens) (UniProt P10242); assay: ATG_Myb_CIS: Attagene CIS-FACTORIAL HepG2 Assay for human Myeloblastosis (Myb) Proto-Oncogene Transcription Factor (AID 2282986; active = hit-call score of the fitted dose curve at least 0.9, where 1 is the maximum; inactive = score below 0.9); conditions: HepG2 Attagene CIS-FACTORIAL Myb reporter transcription; actives raise or lower the signal
How it was run: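 Reporter transcript levels, quantified by fluorescent RT-PCR and capillary electrophoresis, serve as the read-out. Transfected HepG2 cells carrying cis-promoter reporter units are dosed for 24 hours, and curves are fitted bidirectionally against DMSO controls.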

[12] = target: Nuclear respiratory factor 1 (Homo sapiens) (UniProt Q16656); assay: ATG_NRF1_CIS: Attagene CIS-FACTORIAL HepG2 Assay for human Nuclear Respiratory Factor 1 (NRF1) Orphan Gene (AID 2282987; active = hit-call score of the fitted dose curve at least 0.9, where 1 is the maximum; inactive = score below 0.9); conditions: HepG2 NRF1 cis-element reporter, Attagene multiplex; actives raise or lower the signal
How it was run: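 Multiplexed cis-reporter assay, HepG2 cells, 24 h treatment. Total RNA → oligo(dT) RT → PCR with reporter-specific primers → 6-FAM primer extension → HpaI cut → CE. Bidirectional fit vs DMSO.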

[13] = target: Oxysterols receptor LXR-beta (Homo sapiens) (UniProt P55055); assay: ATG_LXRb_TRANS: Attagene TRANS-FACTORIAL HepG2 Assay for human Liver X Receptor beta (LXRb) (AID 2282981); conditions: HepG2 Attagene TRANS GAL4-LXRb reporter, mRNA
How it was run: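 Multiplexed reporter assay, HepG2, 24 h dosing. Fluorescence of labelled RT-PCR products after capillary electrophoresis gives transcript level; positive fitting direction relative to DMSO.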

[14] = target: Steroid hormone receptor ERR1 (Homo sapiens) (UniProt P11474); assay: ATG_ERRa_TRANS: Attagene TRANS-FACTORIAL HepG2 Assay for human Estrogen-Related Receptor alpha (ERRa) (AID 2282971); conditions: HepG2 Attagene TRANS reporter, ERRa transactivation
How it was run: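 Reporter transcripts from ERRa-Gal4 chimera activity measured in transiently transfected human HepG2 cells 24 hours after dosing, using RT-PCR with 6-FAM primer extension, HpaI digestion and capillary electrophoresis; DMSO is baseline.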

[15] = target: Bile acid receptor (Homo sapiens) (UniProt Q96RI1); assay: ATG_FXR_TRANS: Attagene TRANS-FACTORIAL HepG2 Assay for Farnesoid X Receptor (FXR) (AID 2282979); conditions: HepG2 Attagene TRANS FXR-GAL4 reporter transcription;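 also: hits raise reporter mRNA above DMSO so AC50 marks FXR activation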
How it was run: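 Reporter transcripts from transfected HepG2 cells were measured 24 h after dosing, using RT-PCR with capillary electrophoresis of 6-FAM-labelled fragments. The read-out reflects activity of exogenous FXR-Gal4 chimera on GAL4-UAS units, with induction relative to DMSO.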

[16] = target: Nuclear receptor subfamily 4 group A member 2 (Homo sapiens) (UniProt P43354); assay: ATG_NURR1_TRANS: Attagene TRANS-FACTORIAL HepG2 Assay for human Nuclear Receptor Related Protein 1 (NURR1) (AID 2282985); conditions: HepG2 Attagene TRANS reporter, mRNA readout
How it was run: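 Endpoint: reporter mRNA increase relative to DMSO. HepG2 cells transfected with reporter units, treated 24 h; RNA processed by RT-PCR, labelling, HpaI digestion and capillary electrophoresis.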

[17] = target: Hepatocyte nuclear factor 4-alpha (Homo sapiens) (UniProt P41235); assay: ATG_HNF4a_TRANS: Attagene TRANS-FACTORIAL HepG2 Assay for human Hepatocyte Nuclear Factor 4 alpha (HNF4a) (AID 2282982); conditions: HepG2 HNF4a transactivation reporter, mRNA readout
How it was run: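 Endpoint reflects transcriptional activation of a GAL4-UAS reporter by an HNF4a-GAL4 chimera in transfected HepG2 cells, 24 h post-dosing. Fluorescence from RT-PCR products separated by capillary electrophoresis; DMSO baseline.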

[18] = target: Nuclear receptor subfamily 1 group I member 3 (Homo sapiens) (UniProt Q14994); assay: ATG_CAR_TRANS: Attagene TRANS-FACTORIAL HepG2 Assay for human Constitutive Androstane Receptor (CAR) (AID 2282969); conditions: HepG2 Attagene TRANS-FACTORIAL CAR reporter;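 also: activators raise reporter mRNA above DMSO so AC50 marks induction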
How it was run: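 Transiently transfected HepG2, multiplex TRANS reporters (CAR-Gal4 chimera driving GAL4-UAS reporter). 24 h dosing. Readout: reporter transcript by RT-PCR + capillary electrophoresis, fluorescence intensity; positive direction vs DMSO.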

Measured: outcome

Sequence of Glucocorticoid receptor (Homo sapiens) (P04150 whole entry, looked up, the tested form may be a part): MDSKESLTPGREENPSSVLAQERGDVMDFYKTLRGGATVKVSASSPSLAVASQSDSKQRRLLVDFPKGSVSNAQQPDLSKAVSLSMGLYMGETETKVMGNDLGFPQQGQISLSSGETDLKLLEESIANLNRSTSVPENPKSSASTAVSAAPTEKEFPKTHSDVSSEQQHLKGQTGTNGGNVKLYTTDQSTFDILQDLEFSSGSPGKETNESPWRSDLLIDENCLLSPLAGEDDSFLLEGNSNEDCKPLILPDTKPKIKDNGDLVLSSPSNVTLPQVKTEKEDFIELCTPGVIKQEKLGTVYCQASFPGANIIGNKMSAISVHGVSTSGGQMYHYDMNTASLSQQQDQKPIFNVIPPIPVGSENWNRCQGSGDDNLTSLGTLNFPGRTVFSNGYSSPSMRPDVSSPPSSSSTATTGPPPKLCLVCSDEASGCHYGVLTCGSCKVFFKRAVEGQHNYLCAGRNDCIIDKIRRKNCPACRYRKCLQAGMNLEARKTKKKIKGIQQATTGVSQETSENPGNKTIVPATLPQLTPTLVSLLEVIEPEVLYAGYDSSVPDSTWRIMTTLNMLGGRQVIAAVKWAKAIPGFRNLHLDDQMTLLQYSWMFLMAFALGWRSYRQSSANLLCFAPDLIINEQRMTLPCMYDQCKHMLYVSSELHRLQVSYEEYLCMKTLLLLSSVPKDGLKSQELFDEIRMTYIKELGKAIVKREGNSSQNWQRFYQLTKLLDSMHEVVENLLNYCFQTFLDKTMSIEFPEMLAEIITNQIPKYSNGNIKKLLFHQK
Sequence of Nuclear receptor subfamily 4 group A member 2 (Homo sapiens) (P43354 whole entry, looked up): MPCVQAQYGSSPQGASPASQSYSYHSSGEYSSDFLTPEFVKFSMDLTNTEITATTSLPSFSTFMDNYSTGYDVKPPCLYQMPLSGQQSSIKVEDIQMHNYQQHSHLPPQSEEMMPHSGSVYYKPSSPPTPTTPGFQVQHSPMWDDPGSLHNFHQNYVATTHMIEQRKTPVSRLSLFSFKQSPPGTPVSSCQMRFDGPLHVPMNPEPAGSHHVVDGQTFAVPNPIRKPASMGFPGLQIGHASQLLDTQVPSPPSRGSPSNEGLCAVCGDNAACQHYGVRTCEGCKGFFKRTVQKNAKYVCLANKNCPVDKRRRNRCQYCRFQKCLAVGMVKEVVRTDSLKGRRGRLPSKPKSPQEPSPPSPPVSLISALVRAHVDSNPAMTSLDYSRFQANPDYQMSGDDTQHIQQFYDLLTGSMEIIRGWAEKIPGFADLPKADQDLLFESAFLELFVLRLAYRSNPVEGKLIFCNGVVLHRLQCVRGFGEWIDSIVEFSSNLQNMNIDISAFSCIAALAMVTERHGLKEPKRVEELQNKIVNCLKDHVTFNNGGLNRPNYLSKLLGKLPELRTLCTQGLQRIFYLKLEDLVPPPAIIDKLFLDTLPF
Sequence of X-box-binding protein 1 (Homo sapiens) (P17861 whole entry, looked up): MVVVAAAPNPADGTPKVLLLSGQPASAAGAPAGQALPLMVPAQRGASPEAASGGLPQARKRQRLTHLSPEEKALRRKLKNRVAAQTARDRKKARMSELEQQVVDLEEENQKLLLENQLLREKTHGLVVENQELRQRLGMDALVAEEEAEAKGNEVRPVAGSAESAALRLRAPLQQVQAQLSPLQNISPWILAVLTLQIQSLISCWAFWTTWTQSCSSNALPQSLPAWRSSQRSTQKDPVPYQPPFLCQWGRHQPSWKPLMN
Sequence of Nuclear respiratory factor 1 (Homo sapiens) (Q16656 whole entry, looked up): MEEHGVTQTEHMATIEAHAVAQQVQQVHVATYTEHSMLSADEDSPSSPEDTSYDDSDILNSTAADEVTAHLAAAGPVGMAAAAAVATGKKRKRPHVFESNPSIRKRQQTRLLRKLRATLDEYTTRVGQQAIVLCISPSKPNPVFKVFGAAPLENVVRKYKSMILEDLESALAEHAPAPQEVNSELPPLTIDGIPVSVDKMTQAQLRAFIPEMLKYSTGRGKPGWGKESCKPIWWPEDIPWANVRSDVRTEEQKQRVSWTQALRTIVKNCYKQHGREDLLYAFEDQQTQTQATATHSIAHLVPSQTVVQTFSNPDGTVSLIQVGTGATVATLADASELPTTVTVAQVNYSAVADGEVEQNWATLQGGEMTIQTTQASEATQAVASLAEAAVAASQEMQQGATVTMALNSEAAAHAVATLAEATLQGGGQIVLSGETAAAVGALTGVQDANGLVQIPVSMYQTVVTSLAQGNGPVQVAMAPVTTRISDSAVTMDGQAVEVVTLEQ
Sequence of Oxysterols receptor LXR-beta (Homo sapiens) (P55055 whole entry, looked up, the tested form may be a part): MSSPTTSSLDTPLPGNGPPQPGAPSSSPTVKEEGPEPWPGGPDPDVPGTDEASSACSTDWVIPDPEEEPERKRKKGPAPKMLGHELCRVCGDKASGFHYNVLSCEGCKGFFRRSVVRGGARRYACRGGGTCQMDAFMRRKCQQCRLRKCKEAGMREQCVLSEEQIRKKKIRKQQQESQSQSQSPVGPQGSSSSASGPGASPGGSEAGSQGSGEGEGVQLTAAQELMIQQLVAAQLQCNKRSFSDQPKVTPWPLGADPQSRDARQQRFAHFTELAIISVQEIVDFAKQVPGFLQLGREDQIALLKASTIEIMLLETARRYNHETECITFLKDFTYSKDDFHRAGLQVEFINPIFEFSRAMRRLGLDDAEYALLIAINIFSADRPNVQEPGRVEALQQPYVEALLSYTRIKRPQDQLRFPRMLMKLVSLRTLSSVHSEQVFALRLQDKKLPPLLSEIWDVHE
Sequence of Oxysterols receptor LXR-alpha (Homo sapiens) (Q13133 whole entry, looked up, the tested form may be a part): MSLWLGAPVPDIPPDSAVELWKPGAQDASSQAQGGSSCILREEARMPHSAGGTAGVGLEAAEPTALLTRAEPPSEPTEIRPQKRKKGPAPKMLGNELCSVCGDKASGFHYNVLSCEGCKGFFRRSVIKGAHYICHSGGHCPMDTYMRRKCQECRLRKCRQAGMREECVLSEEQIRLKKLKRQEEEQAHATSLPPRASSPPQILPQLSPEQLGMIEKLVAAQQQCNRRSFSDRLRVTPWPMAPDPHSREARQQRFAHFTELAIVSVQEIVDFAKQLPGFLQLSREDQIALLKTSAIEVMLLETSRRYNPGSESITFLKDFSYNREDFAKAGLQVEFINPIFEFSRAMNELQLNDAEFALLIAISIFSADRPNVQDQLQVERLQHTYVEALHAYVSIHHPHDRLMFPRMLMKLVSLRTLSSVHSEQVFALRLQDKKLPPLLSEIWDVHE
Sequence of Transcriptional activator Myb (Homo sapiens) (P10242 whole entry, looked up): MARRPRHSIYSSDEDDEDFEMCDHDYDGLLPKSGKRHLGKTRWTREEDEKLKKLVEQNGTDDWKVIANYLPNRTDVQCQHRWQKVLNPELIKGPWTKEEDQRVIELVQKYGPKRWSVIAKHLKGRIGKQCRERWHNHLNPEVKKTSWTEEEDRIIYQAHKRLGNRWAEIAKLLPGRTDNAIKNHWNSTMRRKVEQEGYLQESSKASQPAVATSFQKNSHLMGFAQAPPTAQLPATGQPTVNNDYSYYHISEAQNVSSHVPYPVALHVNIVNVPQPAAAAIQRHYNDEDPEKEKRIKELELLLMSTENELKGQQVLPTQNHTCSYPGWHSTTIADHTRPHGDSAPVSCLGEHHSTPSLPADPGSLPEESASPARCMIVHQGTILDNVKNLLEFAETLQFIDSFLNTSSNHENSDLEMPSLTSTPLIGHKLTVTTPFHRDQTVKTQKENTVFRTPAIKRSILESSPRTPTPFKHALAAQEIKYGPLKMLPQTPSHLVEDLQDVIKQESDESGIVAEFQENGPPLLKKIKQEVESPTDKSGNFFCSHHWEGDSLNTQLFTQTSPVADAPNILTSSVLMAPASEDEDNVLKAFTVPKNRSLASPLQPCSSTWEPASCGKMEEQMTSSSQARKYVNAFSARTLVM
Sequence of Bile acid receptor (Homo sapiens) (Q96RI1 whole entry, looked up, the tested form may be a part): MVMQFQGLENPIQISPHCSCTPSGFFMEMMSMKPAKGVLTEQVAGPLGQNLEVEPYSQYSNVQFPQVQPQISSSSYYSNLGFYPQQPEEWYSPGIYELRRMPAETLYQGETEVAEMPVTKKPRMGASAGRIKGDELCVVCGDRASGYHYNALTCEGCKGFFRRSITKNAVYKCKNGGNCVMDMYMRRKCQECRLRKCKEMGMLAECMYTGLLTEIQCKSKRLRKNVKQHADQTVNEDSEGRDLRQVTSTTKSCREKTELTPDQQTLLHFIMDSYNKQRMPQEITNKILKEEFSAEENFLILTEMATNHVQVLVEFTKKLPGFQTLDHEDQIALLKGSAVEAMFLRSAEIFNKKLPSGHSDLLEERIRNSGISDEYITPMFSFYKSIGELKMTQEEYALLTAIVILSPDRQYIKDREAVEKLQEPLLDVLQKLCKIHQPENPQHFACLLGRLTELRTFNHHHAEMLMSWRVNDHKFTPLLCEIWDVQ
Sequence of Estrogen-related receptor gamma (Homo sapiens) (P62508 whole entry, looked up, the tested form may be a part): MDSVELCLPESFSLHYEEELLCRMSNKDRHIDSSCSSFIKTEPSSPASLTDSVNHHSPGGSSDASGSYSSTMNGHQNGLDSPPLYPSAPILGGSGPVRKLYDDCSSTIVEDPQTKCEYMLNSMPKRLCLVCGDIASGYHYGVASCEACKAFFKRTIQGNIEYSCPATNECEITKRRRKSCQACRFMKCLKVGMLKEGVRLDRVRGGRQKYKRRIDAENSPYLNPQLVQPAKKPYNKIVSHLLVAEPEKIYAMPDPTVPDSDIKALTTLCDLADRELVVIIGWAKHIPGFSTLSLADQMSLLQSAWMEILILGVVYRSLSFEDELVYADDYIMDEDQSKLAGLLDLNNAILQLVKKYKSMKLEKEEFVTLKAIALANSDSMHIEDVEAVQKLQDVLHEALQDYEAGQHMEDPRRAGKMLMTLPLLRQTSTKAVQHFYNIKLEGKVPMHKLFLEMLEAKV
Sequence of Nuclear receptor subfamily 1 group I member 3 (Homo sapiens) (Q14994 whole entry, looked up, the tested form may be a part): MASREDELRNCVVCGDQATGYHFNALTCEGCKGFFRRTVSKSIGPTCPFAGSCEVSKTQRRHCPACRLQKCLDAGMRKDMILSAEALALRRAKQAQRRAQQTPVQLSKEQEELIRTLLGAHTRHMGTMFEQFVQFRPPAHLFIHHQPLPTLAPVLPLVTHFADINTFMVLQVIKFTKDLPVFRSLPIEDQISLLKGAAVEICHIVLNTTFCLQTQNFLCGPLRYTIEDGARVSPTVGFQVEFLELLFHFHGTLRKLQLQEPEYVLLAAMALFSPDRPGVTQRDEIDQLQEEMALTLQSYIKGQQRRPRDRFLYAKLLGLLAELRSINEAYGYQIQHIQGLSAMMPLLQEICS

CCCCCC(C)=O
not listed: [13] | [14] | [15] | [16] | [17] | [18]
inactive: all other assays above

COC(C)(C)CCO
not listed: [8] | [9] | [14] | [15] | [16] | [17] | [18]
inactive: all other assays above

IC(I)I
not listed: [2] | [5] | [9] | [17] | [18]
inactive: all other assays above

CC1CCC(C(C)C)C(O)C1 (configuration not stated)
not listed: [4] | [6] | [7] | [10] | [14] | [17] | [18]
inactive: all other assays above

CCCCC(CC)COC(=O)c1ccc(O)cc1 (configuration not stated)
not listed: [4] | [6] | [14] | [18]
inactive: all other assays above

CC(=O)O[C@@H]1CC2CCC1(C)C2(C)C (some centres not stated)
not listed: [6] | [7] | [9] | [14] | [18]
inactive: all other assays above

COc1ccc(CCC(C)=O)cc1
inactive: [1] | [2] | [3] | [5] | [15] | [8] | [13] | [10] | [11] | [12]

CC/C=C\CC/C=C/CO
not listed: [2] | [4] | [7] | [14] | [17]
inactive: all other assays above
